# In PubChem BioAssay (NCI):
# Values joined by “and” are separate entries in the source; they are usually repeats but may differ in a detail not shown here. Identical values can stand only once. About 79,000 compounds went through this panel and 15% of them were active in at least one assay; those are over-represented in the sample as a whole. Unmarked numbers belong to inactive results. Active and inactive are the calls of the source. Rule as the data show it: active = growth inhibition above about 70%; inactive = the rest.
# Experiments:
# [1] = NCI Yeast Anticancer Drug Screen. Data for the rad50 strain (AID 155);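 also: 0% = growth of vehicle-only cultures of the same strain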; conditions: S. cerevisiae rad50 strain growth inhibition, hits give high values
# Summary of the method: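 Inhibition values express reduced yeast growth in compound-treated cultures relative to vehicle-treated controls.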
# [2] = NCI Yeast Anticancer Drug Screen. Data for the mec2-1 strain (AID 157); conditions: S. cerevisiae mec2-1 strain, hits give high values
# Summary of the method: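 mec2-1 yeast strain, carrying an alteration in DNA damage repair or cell cycle control, was exposed to compounds; growth inhibition was measured relative to vehicle-treated controls.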
# [3] = NCI Yeast Anticancer Drug Screen. Data for the sgs1 mgt1 strain (AID 161);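 also: 0% = growth of cultures given vehicle only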; conditions: S. cerevisiae sgs1 mgt1 strain, hits give high values
# Summary of the method: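 This yeast growth screen uses a strain with defined DNA-repair lesions; compound-treated growth is compared with vehicle-treated growth.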
# [4] = NCI Yeast Anticancer Drug Screen. Data for the cln2 rad14 strain (AID 165);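 also: 0% = growth equal to vehicle treated cultures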; conditions: S. cerevisiae cln2 rad14 strain, hits give high values
# Summary of the method: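 Yeast carrying cln2 and rad14 alterations (cell cycle control and DNA damage repair) were exposed to compounds. Growth inhibition was measured against vehicle-treated controls.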
# [5] = NCI Yeast Anticancer Drug Screen. Data for the bub3 strain (AID 167); conditions: S. cerevisiae bub3 mutant strain, hits give high values
# Summary of the method: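 Steps: expose the mutant yeast strain to compound; grow alongside vehicle-treated cultures; measure growth; express inhibition against the vehicle cultures.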
# [6] = NCI Yeast Anticancer Drug Screen. Data for the mlh1 rad18 strain (AID 175); conditions: S. cerevisiae mlh1 rad18 strain growth inhibition, hits give high values
# Summary of the method: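 Growth inhibition of the yeast strain was measured after compound exposure and expressed relative to vehicle-treated controls. The strain carries defined defects in DNA damage repair.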
# [7] = at 5.0 µM (retest, dose inferred, filed as 0.5)
# [8] = at 50.0 µM (retest, dose inferred, filed as 5.0)
SMILES,"growth inhibition [1, 7]","growth inhibition [1, 8]",growth inhibition ([1]; at 50.0 µM),"growth inhibition [2, 7]","growth inhibition [2, 8]",growth inhibition ([2]; at 50.0 µM),"growth inhibition [3, 7]","growth inhibition [3, 8]",growth inhibition ([3]; at 50.0 µM),"growth inhibition [4, 7]","growth inhibition [4, 8]",growth inhibition ([4]; at 50.0 µM),"growth inhibition [5, 7]","growth inhibition [5, 8]",growth inhibition ([5]; at 50.0 µM),"growth inhibition [6, 7]","growth inhibition [6, 8]",growth inhibition ([6]; at 50.0 µM)
CC(=O)OC1C(O)C(C)OC(OC2C(OC(=O)C3CCC4C(C3)OC3(CC(OC(=O)/C=C/c5ccccc5)C(C)CO3)C43CO3)OC(C)C(O)C2OC(C)=O)C1O (stereo not drawn),-20%,96% (active),91% (active),10%,98% (active),92.7% (active),-5%,95% (active),93% (active),24%,96% (active),90.1% (active),6%,98% (active),92.2% (active),-1%,97% (active),91.6% (active)
CC(C)=CC1CC(C)C2(CCC3(C)CC4C(C(=O)CC4(C)O)/C(C=O)=C\CC32)O1 (stereo not drawn),99% (active),100% (active),94.5% (active),99% (active),100% (active),94.6% (active),99% (active),99% (active),95% (active),99% (active),99% (active),93.6% (active),99% (active),100% (active),94.5% (active),99% (active),100% (active),93.7% (active)
CCCCCCC[CH2][Sn]([F])([F])[CH2]CCCCCCC,3%,-7%,41%,12%,4%,46.5%,-1%,-2%,7.45%,-1%,-5%,19.9%,4%,-1%,-5.1%,4%,-15%,40.2%
COc1ccccc1/C=C(/C)[N+](=O)[O-],96% (active),99% (active),99.5% (active),35% and 21%,99% (active) and 100% (active),99.8% (active),34% and 55%,99% (active) and 100% (active),99.2% (active),13% and 12%,99% (active),99.5% (active),34% and 27%,99% (active) and 100% (active),99.8% (active),34% and -4%,99% (active),99.5% (active)
CCCC[CH2][Sn]([CH2]CCCC)[CH2]CCCC.CCCC[CH2][Sn]([CH2]CCCC)[CH2]CCCC,78% (active),99% (active),99.2% (active),61%,100% (active),99.5% (active),67%,100% (active),99.5% (active),8%,99% (active),98.8% (active),20%,100% (active),98.8% (active),46%,100% (active),99.1% (active)
O=[N+]([O-])c1ccc(O)c(CCl)c1,6%,41%,16.5%,-1%,22%,1.6%,0%,36%,20.9%,0%,5%,-4.15%,3%,18%,8.65%,4%,59%,76.2% (active)
OC(c1cc2c(c3ccccc13)CCCC2)C1CCCCN1 (stereo not drawn),-4%,17%,64.5%,-1%,12%,42.4%,3%,47%,68%,1%,21%,79.7% (active),0%,18%,59%,0%,41%,95.5% (active)
C=CCC[CH2][Sn]([c]1ccccc1)([c]1ccccc1)[c]1ccccc1,98% (active),93% (active),99.5% (active),99% (active),98% (active),99.5% (active),99% (active),98% (active),99.4% (active),98% (active),96% (active),98.2% (active),97% (active),97% (active),99% (active),99% (active),97% (active),99.4% (active)
C[C@]12CC[C@H]3[C@@H](C[C@@H](F)C4=CC(=O)CC[C@@]43C)[C@@H]1CC[C@@H]2O,7%,46%,56.2%,3%,58%,7.4%,4%,93% (active),56%,-2%,30%,6.75%,0%,80% (active),34%,15%,86% (active),30.1%
O=C(Cl)c1ccccn1,6%,98% (active),99.5% (active),7%,99% (active),99.5% (active),7%,99% (active),77.8% (active),6%,99% (active),99.3% (active),4%,99% (active),99.3% (active),1%,99% (active),99.5% (active)
c1ccc2c(c1)[nH]c1c2cc[n+]2cc3c(cc12)CCCC3,30% and 19%,79% (active) and 97% (active),89.2% (active) and 91.5% (active),51% and 19%,85% (active) and 97% (active),89.6% (active) and 91.6% (active),45% and 26%,97% (active) and 98% (active),91.9% (active),55% and 26%,97% (active) and 89% (active),83.2% (active),68% and 33%,96% (active) and 98% (active),91.3% (active),29% and 27%,89% (active) and 98% (active),88.7% (active) and 86.2% (active)
Oc1c(Cl)c(Cl)c(Cl)c(Cl)c1Cl,14% and 30%,99% (active) and 100% (active),80.8% (active) and 99% (active),16% and 23%,100% (active) and 99% (active),99.8% (active) and 99% (active),13% and 39%,98% (active) and 99% (active),97.5% (active) and 99.2% (active),15% and 30%,99% (active),99% (active),5% and 13%,99% (active),99.4% (active) and 99% (active),21% and 40%,99% (active),90% (active) and 99% (active)
CCC(C)N1CN(c2ccccc2)C2(CCN(CCCC3(c4ccc(F)cc4)OCCO3)CC2)C1=O (stereo not drawn),-9%,93% (active),-0.8%,-7%,98% (active),5.3%,-6%,95% (active),34%,-7%,92% (active),74.5% (active),-2%,94% (active),7.55%,-3%,96% (active),31%
O=C(O)C1(c2ccccc2)OC1c1ccccc1 (stereo not drawn),2%,67%,47%,0%,82% (active),81.3% (active),3%,71% (active),84.7% (active),2%,80% (active),79.8% (active),-6%,93% (active),64.6%,-1%,86% (active),84.3% (active)
O=C1c2ccccc2[Se](=O)N1c1ccccc1 (stereo not drawn),50%,96% (active),93.1% (active),61%,99% (active),93.9% (active),23%,96% (active),93% (active),45%,98% (active),91.7% (active),72% (active),99% (active),90.8% (active),83% (active),98% (active),90.8% (active)
Cc1ccc2c(c1)SP(=S)(c1ccccc1)N2 (stereo not drawn),6%,99% (active),99.2% (active),4%,99% (active),99.5% (active),8%,97% (active),99.3% (active),15%,97% (active),54.4%,0%,99% (active),98.8% (active),3%,99% (active),98% (active)
